This passage reports growth results from PubChem BioAssay (NCI).

About 83,000 compounds went through this panel and 20% of them were active in at least one assay; those are over-represented in the sample as a whole.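 Each cell line was grown in a 96-well plate and treated with one concentration of compound for 48 hours. Values below 10 were considered active.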 Values without a mark were called inactive. The source made the active and inactive calls.

This assay has as its system HL-60(TB) leukemia. Put plainly: NCI-60 one-dose screen, 48 h (100 = growth as untreated, 0 = no growth, -100 = all killed). Conditions: 10 µM unless noted.
As to `COC(=O)c1oc2c(C(=O)/C=C/c3ccc(OC)cc3)c(OCCCN3CCCCC3)ccc2c1C`, the growth is -54.7% (active).
In the case of `Cc1c(C(=O)/C=C/Nc2c(Cl)cc(S(N)(=O)=O)cc2Cl)sc2nc3ccccc3n12`, the growth is 101%.
Turning to `O=C(Nc1ccccc1-c1nc2ccccc2c(=O)[nH]1)c1cc2ccccc2[nH]1`, the growth was 65.5%.
On to `C=CCSSC1N=CNc2nc[nH]c21` (stereo not given), for which the growth is 32%.
`O=C1C=CC(=O)N1c1ccc(O)cc1`: the growth was 112%.
With `CC(=O)c1cnc(-c2ccccc2)nc1CBr`, the growth is 41.5%.
The same measure for `O=C(NCCNC(=O)c1ccc(F)cc1)Nc1ccc(-n2cc(-c3ccncc3)c(-c3ccc(Cl)c(O)c3)n2)cc1`: -14.1% (active).
For the compound `COc1cc(/C=C\c2cc(OC)c(OC)c(OC)c2)cc(NC(=O)/C=C/c2cc(OC)c(OC)c(OC)c2)c1OC`, the growth is -6.4% (active).
The figure for `CC(O)c1ncc(/C=C2\SC(=S)N(Cc3ccccc3)C2=O)s1` (stereo not given) is 85.2%; for `COC(=O)c1c2c(c(C)[n+]([O-])c1C)C(=O)C(NCc1ccc(Br)cc1)=CC2=O` it is -19.9% (active).
`Nc1nc2c(c3cnccc13)C(c1ccc(Cl)c(Cl)c1)Cc1cnccc1-2` (stereo not given): the growth is -16.5% (active).
For the compound `COc1ccc(OC)c(CCn2cncc2-c2c[nH]c3cc(Br)ccc23)c1`, the growth is -9.46% (active).
Take `Cc1ccc2c(c1)C(=O)/C(=C/c1ccc(OCC(=O)c3ccccc3)cc1)O2`: the growth is 69.9%.
In the case of `Nc1cc(-c2ccc(Cl)cc2)nn1-c1nc(-c2ccc(Br)cc2)cs1`, the growth is 96.3%.
In the case of `CCCCC#Cc1c(I)n(C2OC(CO[Si](C)(C)C(C)(C)C)C3OC(C)(C)OC32)c(=O)n(C(=O)c2ccccc2)c1=O` (stereo not given), the growth was 20.4%.
